HT1080 IDH1KD tx = HT-1080 IDH1 knockdown cell toxicity (counter line); Potency, µM (series often up to 46.1 µM), actives largely listed as cytotoxic; hit rate 2% among 360,000; AID 686971; HT-1080 IDH1 knockdown viability, ATP luminescence, 48 h
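Assay cells: HT-1080 with IDH1 knockdown, 750 per well, RPMI/5% FBS. Exposure: 48 h at 37 °C following 2 h pre-incubation. Read: CellTiter-Glo luminescence; fitted concentration-response, curve class assigned.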
HT1080-NT tox = kills 2HG-producing HT-1080-NT fibrosarcoma cells; Potency, µM (titrated, usually from 46.1 µM), actives largely listed as cytotoxic; hit rate 1.6% among 360,000; HT-1080-NT fibrosarcoma viability, CellTiter-Glo ATP luminescence, 48 h;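 note: NT is the 2HG producing partner of a matched IDH1 knockdown line; nearly all actives have a fitted effect of over 55% in size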
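Compounds were tested in concentration-response format on HT-1080-NT cells for 48 hours at 37 degrees C. Cell viability came from CellTiter-Glo luminescence; curves were classified by r2, response magnitude and activity.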
KB-V1 MDR tox = kills drug-selected multidrug resistant KB-V1 cells; KB-V1 MDR cells viability, CellTiter-Glo, 72 h; Potency, µM (series often up to 46.1 µM), actives largely listed as cytotoxic; hit rate 3.4% among 400,000; note: nearly all actives have a fitted effect of over 60% in size
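Cells of the MDR subline KB-V1 are plated, dosed with compound at multiple concentrations, and incubated 72 h at 37 degrees C; CellTiter-Glo is then added and luminescence read after 10 min.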
DT40 TDP1 CPT = DT40-hTDP1 cell growth loss with CPT; chicken DT40 Tdp1-/-;hTDP1 cells + 20 nM CPT, ATP luminescence, 48 h; Potency, µM (top dose mostly 46.2 µM), actives largely listed as inhibitors; hit rate 12% among 420,000; AID 686979; note: nearly all actives have a fitted effect of over 55% in size
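Chicken DT40 Tdp1-/- cells stably complemented with human TDP1 were seeded at 400 cells/well in medium containing 20 nM camptothecin, exposed to pin-transferred compounds, and grown at 37 °C for at least 48 hr. Viability was read as ATP luminescence.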
TDP1 cell noCPT = qHTS for Inhibitors of human tyrosyl-DNA phosphodiesterase 1 (TDP1): qHTS in cells in absence of CPT; DT40 Tdp1-/- hTDP1 cells, no CPT, ATP luminescence, 48 h; Potency, µM (doses to about 46.2 µM), usual class: inhibitors; hit rate 15% among 420,000; AID 686978, 2013; note: nearly all actives have a fitted effect of over 55% in size
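Growth of hTDP1-complemented DT40 Tdp1-knockout cells is measured by ATP luminescence after at least 48 hr compound exposure at 37 °C, with DMSO substituting for the 20 nM CPT used in the parallel screen.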
KB-3-1 tox = KB-3-1 parental cell cytotoxicity; KB-3-1 viability, CellTiter-Glo ATP luminescence, 72 h; Potency, µM (series often up to 46.1 µM), most hits filed as cytotoxic; AID 1347075; hit rate 1.4% among 400,000; note: nearly all actives have a fitted effect of over 60% in size
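Screening of KB-3-1 cells (DMEM, 10% FBS, phenol-red free) ran from lowest to highest compound concentration; after 72 h at 37 °C viability was read luminescently and curves fitted.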
Each line names hits and unclear results; the compound was inactive in the other large screens. Most compounds without a hit are left out; they make up all but 19% or so of the library. Calls come from the whole dose curve; as a rule, active = well fitted curve in the direction sought with a large enough effect; inconclusive = small, poorly fitted or top-dose-only effect, or another doubt; inactive = no such curve, though single readings can be large; an effect the other way counts as inactive or inconclusive.

NC(=S)NNc1cc(Cl)cc(Cl)c1	DT40 TDP1 CPT 13µM, TDP1 cell noCPT inconclusive
O=S1(=O)CC(N2CCCC2)CN1Cc1cn(Cc2cccc(C(F)(F)F)c2)nn1 (configuration not stated)	none
CCOC(=O)c1cnc(-n2nc(C)cc2C)nc1N1CC(C)OC(C)C1 (configuration not stated)	KB-V1 MDR tox inconclusive, DT40 TDP1 CPT inconclusive, TDP1 cell noCPT 21µM
COc1ccc(-c2nc3cc(C)ccc3cc2CN(C(=O)c2cccs2)C2CC2)cc1OC	DT40 TDP1 CPT inconclusive, TDP1 cell noCPT 13µM (no result: HT1080 IDH1KD tx, HT1080-NT tox, KB-V1 MDR tox, KB-3-1 tox)
CC(C)CNC(=O)C1(C)CCCN1Cc1ccc(S(C)(=O)=O)cc1 (configuration not stated)	none
CCOc1ccc(NC(=O)C2CCCCN2S(=O)(=O)c2ccccc2)cc1 (configuration not stated)	KB-V1 MDR tox inconclusive, DT40 TDP1 CPT inconclusive, TDP1 cell noCPT inconclusive, KB-3-1 tox inconclusive
COC(=O)C1(C(=O)OC)C/C=C\CCN(S(=O)(=O)c2ccccc2[N+](=O)[O-])CC1	DT40 TDP1 CPT inconclusive, TDP1 cell noCPT inconclusive
COc1ccccc1N(C)S(=O)(=O)c1ccc(C(=O)N(C)Cc2ccc(OC(F)F)cc2)cc1	KB-V1 MDR tox inconclusive, DT40 TDP1 CPT 26µM, TDP1 cell noCPT 23µM
CC1CCCN(C(=O)c2cccc(S(=O)(=O)NCc3ccccc3)c2)C1 (configuration not stated)	DT40 TDP1 CPT inconclusive, TDP1 cell noCPT inconclusive
Cc1ccccc1NC(=O)c1ccc(Cn2cc([N+](=O)[O-])cn2)o1	none
COc1cc(C(=O)N2CCC(c3nc4ccccc4o3)CC2)cc(OC)c1OC	DT40 TDP1 CPT inconclusive (no result: HT1080 IDH1KD tx, HT1080-NT tox, KB-V1 MDR tox, KB-3-1 tox)
Cc1cccc(NC(=O)c2cnn(-c3ccc(F)cc3)c2C2CCNCC2)c1C	none
COc1ccc(-c2c(-c3ccc(OC)c(C)c3O)n[nH]c2C)cc1	HT1080 IDH1KD tx 18.4µM, HT1080-NT tox inconclusive, DT40 TDP1 CPT inconclusive, TDP1 cell noCPT inconclusive
Cc1ccccc1OCCSc1nc2ccc(NC(=O)c3cccs3)cc2s1	DT40 TDP1 CPT 23.1µM, TDP1 cell noCPT 18.4µM, KB-3-1 tox inconclusive (no result: HT1080 IDH1KD tx, HT1080-NT tox)
C=C(C)C1CC=C(C)/C(=N\NC(=O)CCC(=O)Nc2ccc(C)c(C)c2)C1 (configuration not stated)	KB-V1 MDR tox inconclusive, TDP1 cell noCPT inconclusive
CN(C(=O)CSc1nnc(-c2ccc([N+](=O)[O-])cc2)o1)c1ccccc1	DT40 TDP1 CPT 16µM, TDP1 cell noCPT inconclusive (no result: HT1080 IDH1KD tx, HT1080-NT tox)
N#CCNC(=O)c1nn2c(C(F)(F)F)cc(-c3ccccc3)nc2c1Br	none
COc1ccc(N2CCN(C(=O)c3cnc(SC)nc3C)CC2)cc1	none (no result: HT1080 IDH1KD tx, HT1080-NT tox)
Cc1ccccc1OCC(=O)Nc1ccc(N2CCN(C)CC2)c(Cl)c1	HT1080 IDH1KD tx inconclusive, HT1080-NT tox inconclusive, DT40 TDP1 CPT inconclusive, TDP1 cell noCPT 14.6µM
CCCCN(C)S(=O)(=O)c1ccc(C(=O)N(CCN(C)C)c2nc3ccc(C)cc3s2)cc1	none
O=C(/C=C/c1ccccc1Cl)N1CCC(c2nc3ccccc3o2)CC1	DT40 TDP1 CPT inconclusive, TDP1 cell noCPT 20.6µM (no result: HT1080 IDH1KD tx, HT1080-NT tox, KB-V1 MDR tox, KB-3-1 tox)
COc1ccc2occ(C(=O)c3coc4ccc(O)c(CN(C)C)c34)c2c1	KB-V1 MDR tox inconclusive, DT40 TDP1 CPT 16µM, TDP1 cell noCPT inconclusive
CCOC(=O)c1cc(S(=O)(=O)N2CCN(c3cccc(OC)c3)CC2)[nH]n1	DT40 TDP1 CPT inconclusive, TDP1 cell noCPT inconclusive (no result: HT1080 IDH1KD tx, HT1080-NT tox)
CC1CCN(C(=O)Nc2cccc(NC(=O)N3CCC(C)CC3)c2)CC1	TDP1 cell noCPT 5.17µM, KB-3-1 tox inconclusive
COc1ccc(CN2C[C@@H](CO)O[C@@H](n3cnc4c(NCc5ccco5)ncnc43)C2)cc1	none
